# Bioassay records from PubChem.
# Shown are actives, neighbours in structure and some others; about 2.4% of the full set was active somewhere.
# D2 ag-1: agonists of human D2 dopamine receptor. P14416. HEK293 T-REx D2 cells, calcium flux agonist mode. activation, % at 2 µM. 0.53% of 340,000 active. AID 485358;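 active = activation over 3 SD above normal in the single-dose calcium agonist read, cut at about 30% in these data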; note: 0% is about no effect
# Target sequence (P14416 whole entry, looked up): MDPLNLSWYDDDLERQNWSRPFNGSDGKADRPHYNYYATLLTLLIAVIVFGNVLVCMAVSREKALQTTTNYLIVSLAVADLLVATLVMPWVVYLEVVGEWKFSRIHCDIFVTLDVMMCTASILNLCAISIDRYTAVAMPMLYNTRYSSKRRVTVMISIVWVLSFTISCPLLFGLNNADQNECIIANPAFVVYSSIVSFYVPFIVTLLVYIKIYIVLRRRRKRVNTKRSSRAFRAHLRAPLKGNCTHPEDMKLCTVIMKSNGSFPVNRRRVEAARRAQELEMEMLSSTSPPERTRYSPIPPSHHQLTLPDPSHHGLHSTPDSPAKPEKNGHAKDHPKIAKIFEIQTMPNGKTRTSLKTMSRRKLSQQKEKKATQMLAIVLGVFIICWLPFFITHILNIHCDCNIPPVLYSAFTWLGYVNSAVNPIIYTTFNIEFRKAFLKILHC
#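 Agonism is scored from calcium flux in a force-coupled, inducible HEK293 cell line expressing D2, read kinetically for 180 s after compound addition against dopamine controls.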
# D2 ag-2: human D2 receptor agonism in beta-arrestin assay; P14416; DiscoveRx PathHunter D2 beta-arrestin, luminescence, 90 min; 100% = 57 uM dopamine signal; activation, % (concentration not given with the values); 0.084% of 360,000 active; in the data active = activation above about 40%; inconclusive = between about 15% and that limit
#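 Agonist mode: compounds alone added to overnight-plated D2 PathHunter cells for 90 min at 37 C, with 57 uM final dopamine (EC100) defining full response. Beta-arrestin recruitment detected by chemiluminescent reagent, read after 1 h at ambient temperature.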
# D2 PAM-1: D2 dopamine receptor (human) potentiation; HEK293 T-REx D2, calcium flux, EC20 dopamine potentiation; AID 485347; P14416; potentiation, % at 10 µM; 0.34% of 340,000 active;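 active = potentiation over 3 SD above the plate norm, cut at about 30% in these data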; note: 0% is about no effect
#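 Primary screen. Calcium kinetics in induced HEK293 T-REx D2 cells: compound pre-addition 180 s, EC20 dopamine, 180 s more.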
# D2 PAM-2: human D2 receptor positive allosteric modulation | P14416 | DiscoveRx D2 beta-arrestin cells, luminescence, 90 min; 100% = 57 uM dopamine signal | potentiation, % (no concentration beside the values) | 0.23% of 360,000 active; in the data active = potentiation above about 50%; inconclusive = mostly about 30% to 49%
#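 PathHunter beta-arrestin assay in DiscoveRx D2 cells. Compounds were added with an EC20 of dopamine (50 nM final) for 90 min at 37 deg C. Luminescence was read 1 h after detection reagent, with 57 uM dopamine as the EC100 control.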
# D2 antagonist: D2 dopamine receptor (human) antagonism | P14416 | HEK293 TREx D2 cells, calcium flux, dopamine EC80 | inhibition, % at 10 µM | 2% of 340,000 active | AID 485344; in the data active = inhibition above about 30%; inactive = below that, where a call was filed; note: 0% is about no effect
#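 Inhibition of EC80 dopamine-driven calcium flux, recorded kinetically, defines activity here; cells are a tetracycline-induced HEK293 T-REx line expressing force-coupled D2.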
# * = called active by the depositor; ? = inconclusive; . = not tested or not shown; ! = not active in a repeat.
SMILES,D2 ag-1,D2 ag-2,D2 PAM-1,D2 PAM-2,D2 antagonist
O=C(Nc1cc(C(F)(F)F)ccc1N1CCOCC1)C1=NN(c2ccccc2)C(=O)CC1,0,3,-1,-5,-19
CCOC(=O)c1ccccc1NC(=O)c1nn(C)c2c1COc1ccccc1-2,0,.,-3,.,.
COC(=O)c1ccc(OC(=O)CN2C(=O)c3ccccc3C2=O)cc1,0,3,-4,75*,-10
COc1cc2c(cc1OC)C(c1ccc(Cl)cc1)N(c1cccc(C#N)c1)C(=O)C2 (configuration not stated),5,.,-1,.,.
CCOC(=O)c1c(SCCN2CCCCC2)n(-c2ccccc2)c(=S)n(-c2ccccc2)c1=O,.,0,.,15,.
Cc1nc2ccccc2n1CCC(=O)O,0,0,-1,21,6
Cc1cc(O)ccc1N/C=C1\CCCC1=O,-1,12,24,64*,20
COc1cccc(-c2csc(N3CCN(C(=S)Nc4ccccc4)CC3)n2)c1,0,1,-12,-13,2
O=C(CCc1nc2ccccc2c(=O)[nH]1)Nc1ccc(F)cc1,-1,-1,-4,-21,16
CCCNC(=O)COC(=O)/C=C/c1ccc(C)o1,2,-3,-3,-6,30*
O=C(Nc1nc(-c2ccc(S(=O)(=O)N3CCOCC3)cc2)cs1)c1ccccc1,-1,1,33*,?,1
Cc1cc(NC(=O)CCSc2nc(-c3ccco3)cc(C(F)(F)F)n2)no1,-1,-3,1,0,-15
O=C(COc1ccc(CNC[C@H]2O[C@@H](n3ccc(=O)[nH]c3=O)[C@H](O)[C@@H]2O)cc1)Nc1ccccn1,.,-2,.,0,.
Cc1cccc(NC(=O)c2sc3cccc(Cl)c3c2Cl)c1,-1,.,-19,.,.
CCOCCc1nnc(NC(=O)C(=O)c2cc(C)n(-c3ccc(C)c(C)c3)c2C)s1,0,.,5,.,.
CNC[C@H](O)c1ccc(O)c(O)c1,5,63*,-18,79*,25
O=C(Nc1cccc(-n2cnnn2)c1)c1ccc(C(F)(F)F)cc1,0,-2,-17,-16,57*
Cc1ccc(N(C(=O)c2cccc(C)c2)S(=O)(=O)c2ccc(Cl)cc2)cc1,-1,.,-1,.,.
O=C(O)c1cc2c(cc1NC(=O)C1CCCC1)OCCO2,1,-6,-15,-8,33*
Cc1cc(Nc2cc(F)ccc2C)nc(-n2nc(C)cc2C)n1,-2,.,-22,.,.
CCOC(=O)c1c(NC(=O)COC(=O)c2nc(Cl)ccc2Cl)sc(C(=O)N(C)C)c1C,1,-2,4,-14,-4
Cc1cc(-c2ccc(C)c(S(=O)(=O)NCCc3ccccc3)c2)on1,0,.,1,.,.
Cc1csc2c(NC3CCN(Cc4ccccc4)CC3)ncnc12,-1,-1,-24,-4,89*
OCCNC(=S)Nc1ccc2nsnc2c1,0,-1,-7,-7,31*
CCCCNCCOCCOc1ccccc1-c1ccccc1,0,2,-21,-27,76*
SMILES,D2 ag-1,D2 ag-2,D2 PAM-1,D2 PAM-2,D2 antagonist
Cc1occc1C(=O)NNC(=O)c1nn(C)c(=O)c2ccccc12,0,-2,31*,0,-13
CC(=O)c1ccc(OCCCOc2cccc3cccnc23)cc1,-1,-5,0,-2,13
Cc1cccc2sc(NC(=O)C3CCCN(S(=O)(=O)c4cccc5nonc45)C3)nc12 (configuration not stated),-2,3,39*,-11,-9
Cc1ccc(NC(=O)Nc2nnc(N3CCCC3)s2)cc1C,4,.,3,.,.
O=C(c1ccc([N+](=O)[O-])o1)N1CCN(Cc2ccccc2)CC1,0,6,3,-22,5
Cc1ccccc1CC(=O)N1CCN(C(=O)c2ccco2)CC1,0,-2,6,-10,6
CCCCSCCCNC(=O)CN1C(=O)COc2ccc(S(=O)(=O)N3CCC(C)CC3)cc21,0,.,-2,.,.
O=C(OCCN1C(=O)c2cccc3c(N4CCOCC4)ccc(c23)C1=O)c1ccc(Cl)cc1Cl,36*,-1,-10,-18,27
O=S(=O)(c1ccsc1)N1CC=C(c2ccccc2)CC1,36*,10,-12,-5,35*
COc1ccc(Cl)cc1N(CC(=O)N(C)C)S(=O)(=O)c1ccc(C)c([N+](=O)[O-])c1,0,0,4,1,-3
Cn1c(=NC(=O)c2ccc(F)cc2)sc2cc(Br)ccc21,-1,.,-5,.,.
CC(C)C(=O)NC(C)C(c1cccs1)N1CCN(c2ccccc2)CC1 (configuration not stated),1,1,17,-13,-10
CC(C)(C)c1cc(NC(=O)COC(=O)c2ccc3c(=O)n4c(nc3c2)CCC4)n(-c2ccccc2)n1,0,0,46*,3,-10
CCCOC(=O)c1ccc(NC(=O)c2nc3nc(C)cc(C)n3n2)cc1,-1,-3,31*,-8,8
N#CCC1c2ccccc2CCN1C(=O)Nc1ccc(C(F)(F)F)cc1 (configuration not stated),0,0,-25,-16,65*
CCc1ccccc1NC(=O)Cn1nnc(C(=O)NCc2cccc(OC)c2)c1N,0,-6,70*!,-14,.
CN(c1ccc(F)cc1)S(=O)(=O)c1ccc(Cl)c(C(=O)NCC2CCCO2)c1 (configuration not stated),0,-3,32*,-2,6
CCOC(=O)c1c(C)oc2nc(C)nc(NCc3ccccc3Cl)c12,0,.,4,.,.
CCCCNc1nc(Oc2ccc(=O)n(C)n2)nc(N(C)C)n1,1,.,14,.,.
CCc1ccc2[nH]c(=O)c(CN(Cc3ccc(F)cc3)C(c3nnnn3CCN3CCOCC3)C(C)C)cc2c1 (configuration not stated),-6,-4,31*,-19,-18
CC(C)n1c2ccccc2c2nc3ccccc3nc21,-1,-6,40*,-19,-10
CC(=O)Nc1ccc(-c2csc(NC(=O)CC(NC(C)=O)c3ccccc3)n2)cc1 (configuration not stated),0,0,36*,2,4
Cc1sc2ncnc(OCC(=O)N3CC(=O)Nc4ccccc43)c2c1C,-1,-2,32*,-8,-1
CCn1nnc(NC(=O)c2ccc([N+](=O)[O-])o2)n1,0,4,10,14,-25
CCOC(=O)c1c(C)[nH]c(C)c1S(=O)(=O)NCC1CCN(Cc2cccc(Cl)c2)CC1,-1,-3,-32,-22,78*
COc1ccc(-c2nn(-c3ccccc3F)cc2CNCCn2nc(C)cc2C)cc1,0,-4,-19,-14,37*
O=C(CN1C(=O)CC(c2ccco2)Sc2ccccc21)Nc1ccc(OC(F)(F)F)cc1 (configuration not stated),.,.,-5,.,.
O=C(c1cccc(COc2cccc3ccccc23)c1)N1CCCC1,1,1,48*,7,-21
Nc1c(C(=O)c2ccc(Br)s2)oc2ccccc12,0,-4,-9,-6,45*
